# Experimental data reported in PubChem BioAssay (EPA / NIEHS).
# Inconclusive results are not listed. The source made the active and inactive calls. The calls were made as follows, unless noted: active = hit-call score of the fitted dose curve at least 0.9, where 1 is the maximum; inactive = score below 0.9.
# Experiments:
# [1] = system: SRY-box transcription factor 17 (SOX17) Protein Expression, Deisenroth Lab, SOX17 (gene 64321); test: CCTE_Deisenroth_DEVTOX-GLR_Endo_SOX17: CCTE's DevTox GLR-Endo Assay Evaluation of SRY-box transcription factor 17 (SOX17) Protein Expression, Deisenroth Lab (AID 2284413)
# Procedure, shortened: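 RUES2-GLR human pluripotent cells were seeded 24 h, then differentiated toward endoderm for 48 h with two chemical exposures 24 h apart (10-point series, 1 nM - 200 uM). Nuclei-stained fixed cells were imaged; endpoint is percent change in SOX17+ cells versus 0.2% DMSO.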
# [2] = system: Brachyury (BRA) Protein Expression, TBXT (gene 6862); test: CCTE_Deisenroth_DEVTOX-GLR_Endo_BRA: CCTE's DevTox GLR-Endo Assay Evaluation of Brachyury (BRA) Protein Expression, Deisenroth Lab (AID 2284417)
# Procedure, shortened: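 RUES2-GLR pluripotent cells differentiated 48 h with two chemical exposures 24 h apart, 10-point range 1 nM - 200 uM. Percentage of BRA+ cells per total count by high-content imaging, minus 0.2% DMSO control.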
# [3] = CCTE_Deisenroth_DEVTOX-GLR_Endo_CellCount: Viability Assessment in CCTE's DevTox GLR-Endo Assay, Deisenroth Lab (AID 2284420)
# Procedure, shortened: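 Nuclei counted by fluorescence microscopy as a surrogate for cell number, expressed as percent change relative to 0.2% DMSO control. Human RUES2-GLR cells, 48 h differentiation, dosed twice; 1 nM - 200 uM series.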
# [4] = system: SRY-box transcription factor 17 (SOX17) Protein Expression, Deisenroth Lab, SOX17 (gene 64321); test: CCTE_Deisenroth_DEVTOX-GLR_Pluri_SOX17: CCTE's DevTox GLR-Pluri Assay Evaluation of SRY-box transcription factor 17 (SOX17) Protein Expression, Deisenroth Lab (AID 2284427; active = hit-call score of the fitted dose curve at least 0.9, where 1 is the maximum)
# Procedure, shortened: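 Readout: percent SOX17+ cells (SOX17+ count/cell count) by high-content imaging of an inducible fluorescent reporter, corrected for 0.2% DMSO solvent control. RUES2-GLR cells, 48 h differentiation, dosed twice at 24 h intervals, 1 nM - 200 uM.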
# [5] = system: SRY-box transcription factor 2 (SOX2) Protein Expression, Deisenroth Lab, SOX2 (gene 6657); test: CCTE_Deisenroth_DEVTOX-GLR_Pluri_SOX2: CCTE's DevTox GLR-Pluri Assay Evaluation of SRY-box transcription factor 2 (SOX2) Protein Expression, Deisenroth Lab (AID 2284428)
# Procedure, shortened: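 RUES2-GLR (human pluripotent), 48 h post-dosing, 2 exposures q24h, 1 nM–200 uM 10-pt. Fixed, nuclear dye, high-content imaging 5 fields/well. Endpoint: % SOX2+ cells (SOX2+/total count) vs 0.2% DMSO; n≥4.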
# [6] = system: Brachyury (BRA) Protein Expression, Deisenroth Lab, TBXT (gene 6862); test: CCTE_Deisenroth_DEVTOX-GLR_Pluri_BRA: CCTE's DevTox GLR-Pluri Assay Evaluation of Brachyury (BRA) Protein Expression, Deisenroth Lab (AID 2284429; active = hit-call score of the fitted dose curve at least 0.9, where 1 is the maximum)
# Procedure, shortened: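 Percent BRA+ cells (BRA+ count over total cells) by high-content imaging of fixed RUES2-GLR cultures, corrected by 0.2% DMSO control. Cells received two doses over 48-hour differentiation, 1 nM–200 uM, n=4 experiments.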
# [7] = CCTE_Deisenroth_DEVTOX-GLR_Pluri_CellCount: Viability Assessment in CCTE's DevTox GLR-Pluri Assay Evaluation of Total Cell Counts, Deisenroth Lab (AID 2284430)
# Procedure, shortened: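 Cytotoxicity readout: fluorescent nuclei counts by high-content imaging, expressed as percent change relative to 0.2% DMSO. Human RUES2-GLR pluripotent line differentiated 48 h, dosed twice at 24-h intervals across 1 nM - 200 uM (10 points).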
# TTR (gene 7276) = test: CCTE_GLTED_hTTR_0.125uM: CCTE's human Transthyretin (hTTR) Inhibition Assay, with 0.125uM TTR, Great Lakes Toxicology and Ecology Division (GLTED) Lab (AID 2284431);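 also: hits lower the fluorescence signal relative to DMSO baseline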
# Procedure, shortened: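 TTR 0.125uM + test chemical, 2 h; ANSA probe displacement; ex 380/em 475 fluorescence; signal loss vs DMSO control.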
smiles,measurement,setting,value
NC(=O)NO,outcome,[1],inactive
same,outcome,[2],inactive
same,AC50,[3],61.3 µM (active)
same,outcome,[4],inactive
same,outcome,[5],inactive
same,outcome,[6],inactive
same,outcome,[7],inactive
O=C(OC[C@H]1O[C@@H](OC(=O)c2cc(O)c(O)c(OC(=O)c3cc(O)c(O)c(O)c3)c2)[C@H](OC(=O)c2cc(O)c(O)c(OC(=O)c3cc(O)c(O)c(O)c3)c2)[C@@H](OC(=O)c2cc(O)c(O)c(OC(=O)c3cc(O)c(O)c(O)c3)c2)[C@@H]1OC(=O)c1cc(O)c(O)c(OC(=O)c2cc(O)c(O)c(O)c2)c1)c1cc(O)c(O)c(OC(=O)c2cc(O)c(O)c(O)c2)c1,AC50,TTR (gene 7276),0.252 µM (active)
O=C(O)c1cccc(Oc2ccccc2)c1,AC50,TTR (gene 7276),0.542 µM (active)
Cn1cnc([N+](=O)[O-])c1Sc1ncnc2nc[nH]c12,AC50,TTR (gene 7276),25.1 µM (active)
